Screens (PubChem BioAssay)
The list is not random: actives were taken first. Their share in the collection is about 4%.
Shn3 3UTR inh = reduction of Shn3 3'UTR firefly luciferase signal, primary screen, Schnurri-3 inhibitor project, cell-based, Clone20 osteoblasts, set 2 | Clone20 osteoblast Shn3 3'UTR firefly luciferase, 24 h | inhibition, % at 12.5 µM | hit rate 0.52% among 360,000 | AID 588674, 2011;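 active = mean inhibition of at least 75% with every replicate also reaching 75%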
PAX8 inh HTS = inhibitors of PAX8-driven TPO luciferase reporter, primary screen, RMG-I cells, single concentration | SteadyGlo, 24 h | inhibition, % at 12.6 µM | hit rate 1.2% among 360,000 | AID 652154, 2013;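 active = mean replicate inhibition at least 60% with every replicate also reaching 60%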;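 note: luciferase light reporting Pax8 driven TPO promoter activity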
Beta apoptosis = inhibitors of cytokine-induced beta cell apoptosis, primary screen, luminescence. INS-1E cytokine-induced death, ATP luminescence, 48 h; percent of positive-control rescue, neutral wells zero. protection from apoptosis, % (test concentration not listed). hit rate 0.8% among 300,000;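 active = Every replicate reaches about 75%, or at least half do and their mean reaches it too, limit read from the data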;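 note: higher means more ATP so stronger rescue from cytokine killing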
Gli-Sufu antag = Gli-Sufu pathway antagonists, primary screen, luciferase luminescence, Sufu-KO-LIGHT cells, uHTS; Sufu-KO-LIGHT fibroblasts, Gli luciferase reporter luminescence; AID 588413, 2011; hit rate 0.74% among 340,000; inhibition, % at 5 µM;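 active = inhibition above about 55%, limit read from the data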
CSC inhib = cancer stem cell viability inhibitors, primary screen, luminescence; cancer stem cell-like cells viability; inhibition, % at 7.5 µM; hit rate 1.1% among 300,000; AID 2717, 2010; in the data active = inhibition above about 75%; tested in HMLE shEcad cells
Mdm2 MdmX PPI = inhibitors of human Mdm2-MdmX association, primary screen, cell-based, luminescence, split luciferase, SaOS-2, uHTS | inhibition, % at 8 µM | SaOS-2 split-luciferase Mdm2/MdmX complementation | Protein Mdm4 (Homo sapiens) + E3 ubiquitin-protein ligase Mdm2 (Homo sapiens), … | hit rate 3% among 330,000;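 active = inhibition of at least 50% at 8 µM in the primary screen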
Target sequence (O15151 whole entry, looked up): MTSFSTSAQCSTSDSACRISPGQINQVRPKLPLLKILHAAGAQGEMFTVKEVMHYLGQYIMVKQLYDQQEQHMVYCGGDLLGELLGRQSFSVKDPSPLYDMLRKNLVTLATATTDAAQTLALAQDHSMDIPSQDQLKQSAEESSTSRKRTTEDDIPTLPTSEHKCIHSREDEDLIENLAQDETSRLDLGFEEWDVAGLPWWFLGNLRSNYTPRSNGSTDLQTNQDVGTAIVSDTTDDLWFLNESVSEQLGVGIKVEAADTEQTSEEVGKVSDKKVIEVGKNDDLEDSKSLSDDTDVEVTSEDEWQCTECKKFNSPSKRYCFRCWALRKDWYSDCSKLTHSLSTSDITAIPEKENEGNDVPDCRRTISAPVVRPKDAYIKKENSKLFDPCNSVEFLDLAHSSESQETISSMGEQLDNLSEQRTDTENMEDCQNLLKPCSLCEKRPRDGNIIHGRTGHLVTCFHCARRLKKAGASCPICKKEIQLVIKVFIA
Target sequence (Q00987 whole entry, looked up): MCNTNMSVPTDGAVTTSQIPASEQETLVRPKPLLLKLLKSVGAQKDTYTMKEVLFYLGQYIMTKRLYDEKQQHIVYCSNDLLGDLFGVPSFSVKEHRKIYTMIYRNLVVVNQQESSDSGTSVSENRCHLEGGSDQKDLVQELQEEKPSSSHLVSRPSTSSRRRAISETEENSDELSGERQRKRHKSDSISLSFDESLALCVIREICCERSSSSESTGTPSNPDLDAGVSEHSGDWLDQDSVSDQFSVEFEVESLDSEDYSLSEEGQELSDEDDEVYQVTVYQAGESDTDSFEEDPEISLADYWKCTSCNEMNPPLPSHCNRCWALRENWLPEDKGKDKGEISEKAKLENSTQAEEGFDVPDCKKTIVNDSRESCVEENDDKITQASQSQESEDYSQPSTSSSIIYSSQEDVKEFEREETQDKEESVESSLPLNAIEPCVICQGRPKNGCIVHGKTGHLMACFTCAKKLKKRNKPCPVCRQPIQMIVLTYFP
Gli antag conf = Gli-SUFU pathway antagonists, confirmation, single concentration, luciferase luminescence, Sufu-KO-LIGHT cells. shares compounds with Gli-Sufu antag. hit rate 40% among 2,500. inhibition, % at 5 µM. AID 602428, 2012. Gli luciferase reporter;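 active = mean inhibition at 5 µM reaching about 45%, limit read from the data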
Gli cytotox = cytotoxicity in Sufu-KO-LIGHT cells, confirmation, cytotoxicity control for Gli-SUFU antagonist project, cell-based, ATP luminescence, single concentration | hit rate 32% among 2,500 | shares compounds with Gli-Sufu antag | cytotoxicity, % at 5 µM;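 active = mean cytotoxicity at 5 µM above about 25%, limit read from the data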;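 note: cells exposed to compound overnight for roughly 16 to 18 hours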
Wnt3a counter = Wnt3a reporter signal inhibition, confirmation, counter-screen for Gli-SUFU antagonist project, Wnt-LIGHT cells, luminescence, single concentration; shares compounds with Gli-Sufu antag; hit rate 20% among 2,500; inhibition, % at 6.25 µM; Wnt3a-driven luciferase reporter;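 active = mean inhibition above about 25%, limit read from the data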
Numbers stand for hits; - = inactive; ? = inconclusive; . = no result shown; ! = repeats disagree.

SMILES	Shn3 3UTR inh	PAX8 inh HTS	Beta apoptosis	Gli-Sufu antag	CSC inhib	Mdm2 MdmX PPI	Gli antag conf	Gli cytotox	Wnt3a counter
NC(=O)CC(NC(=O)c1ccc(Br)cc1)c1ccc(N2CCCCCCC2)c([N+](=O)[O-])c1 (stereo not drawn)	-	-	-	59.6	131.1	-	-	-	-
CNc1ccccc1C(C)(C)c1cc(-c2cccc(OC)c2)no1	?	-	-	71	.	-	76	42	-
COc1cccc(NC(=O)CNC(=O)[C@@H]2Cc3ccccc3CN2C(=O)OC(C)(C)C)c1	-	-	-	65.2	-	-	-	-	-
CC(C)Oc1ccc(/C=N/NC(=O)c2ccc(N(Cc3ccccc3)S(C)(=O)=O)cc2)cc1	-	-	-	-	-	-	.	.	.
CCCc1nc(SCC(=O)N2CCCc3ccccc32)c2c(=O)n(C)c(=O)n(C)c2n1	-	.	-	-	-	-	.	.	.
Cc1ccc(S(=O)(=O)c2nc(S(=O)(=O)c3ccc(C)cc3)c(N3CCN(CCO)CC3)s2)cc1	-	-	.	55	-	-	-	-	62
Cc1csc(N2CCCC2c2nc3cc(C(F)(F)F)ccc3n2CCOCCO)n1 (stereo not drawn)	-	-	-	85	-	-	-	-	-
Cc1cc(O)c(C(=O)/C=C/c2cccc([N+](=O)[O-])c2)c(=O)o1	.	-	-	-	-	-	.	.	.
C[C@@H]1CN([C@@H](C)CO)C(=O)Cc2cc(NS(C)(=O)=O)ccc2O[C@@H]1CN(C)C	.	-	.	.	.	.	.	.	.
Oc1c(N=NC(=S)Nc2ccccc2F)c2ccccc2n1Cc1ccccc1	-	-	-	-	.	-	.	.	.
O=C(O)[C@@H]1[C@@H](CO)[C@@H]2Cn3c(ccc(/C=C/c4ccccc4)c3=O)[C@@H]2N1C(=O)C1CCCC1	.	-	.	.	.	.	.	.	.
CCc1ccc(-n2cc(-c3ccc(F)cc3)[n+]3c2SCCC3)cc1	-	-	110	86	-	-	90	45	33
CS(=O)(=O)Nc1ccc2c(c1)[C@@H]1C[C@@H](CC(=O)NC3CCCC3)O[C@@H](CO)[C@@H]1O2	.	-	.	.	.	.	.	.	.
C[C@@H]1CN([C@@H](C)CO)C(=O)c2cc(NC(=O)c3ccncc3)ccc2O[C@@H](C)CCCCO[C@H]1CN(C)Cc1ccc(C(F)(F)F)cc1	.	-	.	.	.	.	.	.	.
COc1ccc(NC(=O)Nc2ccc3c(c2)C(=O)N([C@@H](C)CO)C[C@H](C)[C@H](CN(C)C(=O)NC2CCCCC2)O3)cc1	.	-	.	.	.	.	.	.	.
O=C(Nc1nc2c(s1)C(=O)CCC2)c1ccccc1	-	.	-	70	-	-	-	29	-
CSc1ncc(Cl)c(C(=O)Nc2ccc(C)c(C)c2)n1	-	-	-	.	-	-	.	.	.
COc1ccc(C(=O)NNC(=S)NC(=O)c2ccco2)cc1	-	-	-	-	-	-	.	.	.
C[C@@H]1CN([C@H](C)CO)C(=O)Cc2cc(NS(=O)(=O)c3cccs3)ccc2O[C@H]1CN(C)S(=O)(=O)c1cccs1	.	-	.	.	.	.	.	.	.
Nc1nc(N2CCN(C(c3ccccc3)c3ccccc3)CC2)n[nH]1	-	-	.	66	-	-	-	-	-
C/C(=N\Nc1ccc(S(=O)(=O)Nc2ccccc2)cc1[N+](=O)[O-])c1ccncc1	.	-	-	.	-	-	.	.	.
COc1ccc(NC(=O)c2cccc(N3C(=O)C4C5C=CC(C6CC56)C4C3=O)c2)c(OC)c1 (stereo not drawn)	-	-	-	56	-	-	-	-	-
Cc1ccc(-c2cn(-c3ccccc3)c3[n+]2CCCS3)cc1	-	79	111	83!	-	-	87	45	45
O=c1cc(O)c2sc(Nc3cccc(C(F)(F)F)c3)nc2[nH]1	-	-	.	-	-	-	.	.	.
COc1cccc(NC(=O)c2nc(SC)ncc2Cl)c1	-	-	-	-	-	-	.	.	.
SMILES	Shn3 3UTR inh	PAX8 inh HTS	Beta apoptosis	Gli-Sufu antag	CSC inhib	Mdm2 MdmX PPI	Gli antag conf	Gli cytotox	Wnt3a counter
CCCC#Cc1cnc2c(c1)C(=O)N([C@@H](C)CO)C[C@@H](C)[C@@H](CN(C)C(=O)NC1CCCC1)O2	.	-	.	.	.	.	.	.	.
CCn1c(=N)n(CC(=O)c2ccc(Cl)c(Cl)c2)c2ccccc21	-	-	-	-	-	-	.	.	.
CSc1ccc(C2(O)Cc3cccc[n+]3C2c2ccccc2)cc1 (stereo not drawn)	-	-	-	56	-	-	-	-	-
CCCSc1nnc(NC(=O)c2nc(SC)ncc2Cl)s1	-	.	-	56.3	-	-	-	-	-
CC(NC(=O)/C(C#N)=C/c1ccco1)c1ccccc1 (stereo not drawn)	-	-	-	-	-	-	.	.	.
Cc1ccc(NC(=O)C[n+]2cc(-c3ccccc3)n3c2CCC3)cc1	.	-	-	-	-	-	.	.	.
Cc1ccc2c(C)c(C(=O)NCc3ccc(S(N)(=O)=O)cc3)oc2c1C	-	-	-	59	-	-	-	-	-
COC(=O)c1ccc(=O)n(-c2ccc(OC)cc2)c1	-	.	-	76	.	-	-	-	-
CO[C@@H]1CN(C)C(=O)c2cc(NC(=O)C3CC3)ccc2OC[C@H](C)N(C(=O)Cc2ccccn2)C[C@@H]1C	.	-	.	.	.	.	.	.	.
Cc1ccc(-c2c[n+](CC(=O)c3ccc(Br)cc3)c3n2CCCCC3)cc1	-	98	-	77	-	-	78	33	-
CCOC(=O)C1=CN(Cc2ccco2)S(=O)(=O)N(CC)C1c1cccc(OC)c1 (stereo not drawn)	-	-	.	-	.	-	-	-	-
COCC(=O)N1C[C@H](C)[C@H](OC)CN(C)C(=O)c2cc(NC(=O)c3ccccc3)ccc2OC[C@@H]1C	.	-	.	.	.	.	.	.	.
Cc1ccc2sc(NC(=O)CN3C(=O)CCC3=O)nc2c1C	-	-	-	57	-	-	-	-	-
O=C(Cn1ccc2cc(S(=O)(=O)N3CCCC3)ccc21)NCCc1ccccc1	-	-	-	57	-	-	-	-	-
C[C@@H]1CN([C@H](C)CO)C(=O)c2cccc(NC(=O)Nc3ccc(C(F)(F)F)cc3)c2O[C@H]1CN(C)C(=O)Nc1ccc(C(F)(F)F)cc1	.	-	.	.	.	.	.	.	.
COc1cc(C(=O)N2CCN(c3ncnc4sc(C)c(C)c34)CC2)cc(OC)c1OC	-	.	-	57	-	-	54	31	-
